# SmPrx2 inh: Schistosoma Mansoni Peroxiredoxins (Prx2). S. mansoni Prx2 activity coupled to TGR/GSH (TGR is thioredoxin glutathione reductase), NADPH fluorescence loss, qHTS. Potency, µM. hit rate 0.07% among 65,000
#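 Coupled assay in which S. mansoni TGR passes NADPH reducing equivalents via glutathione to Prx2, which reduces H2O2. Compounds were preincubated 15 min at room temperature with 25 nM TGR/50 nM Prx2 mix. Kinetic NADPH fluorescence loss (ex 365/em 450 nm) was monitored.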
# AmpC det inh: Promiscuous and Specific Inhibitors of AmpC Beta-Lactamase (assay with detergent); Potency, µM (highest dose often 28.7 µM), for inactives: at the top dose activity change, negative = inhibition; AID 584, 2007; hit rate 0.09% among 71,000; purified AmpC, nitrocefin hydrolysis with detergent; active = well fitted curve in the direction sought with a large enough effect; inconclusive = small, poorly fitted or top-dose-only effect; also: % is scaled to controls: 0 for no effect and ±100 for the full control effect
# Target sequence (P00811 whole entry, looked up): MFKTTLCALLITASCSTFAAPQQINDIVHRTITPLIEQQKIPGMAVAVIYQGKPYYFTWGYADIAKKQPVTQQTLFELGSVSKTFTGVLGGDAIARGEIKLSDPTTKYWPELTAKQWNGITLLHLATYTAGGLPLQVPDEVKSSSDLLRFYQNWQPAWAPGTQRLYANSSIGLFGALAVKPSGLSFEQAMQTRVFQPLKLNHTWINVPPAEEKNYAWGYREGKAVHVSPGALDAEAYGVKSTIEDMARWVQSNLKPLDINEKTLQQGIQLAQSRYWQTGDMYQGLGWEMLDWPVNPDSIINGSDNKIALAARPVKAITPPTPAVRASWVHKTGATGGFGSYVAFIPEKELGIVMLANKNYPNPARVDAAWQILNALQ
#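 E. coli AmpC (5.3 nM) in 20 mM phosphate pH 7.0 with 0.01% Triton X-100, preincubated 15 min RT with compound; nitrocefin (2 uL of 800 uM stock) hydrolysis followed by 480 nm absorbance every 20 s over 4 min.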
# Anthrax LT inh: qHTS Assay for Anthrax Lethal Toxin Internalization | Potency, µM (highest dose often 40 µM), for the others: at the top dose activity change, negative = inhibition, actives largely listed as inhibitors | hit rate 0.67% among 70,000 | Cells, anthrax lethal toxin internalization, FRET ratio (460/530); also: % is scaled to controls: 0 for no effect and ±100 for the full control effect; nearly all actives have a fitted effect of over 50% in size
# AmpC inh no det: Promiscuous and Specific Inhibitors of AmpC Beta-Lactamase (assay without detergent) | Potency, µM (doses to about 28.7 µM), inactives show at the top dose activity change, negative = inhibition | AID 585, 2007 | AmpC nitrocefin hydrolysis, absorbance 480 nm, no detergent | hit rate 1.8% among 71,000; also: % of control where 0% means no effect
#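 AmpC, 20 mM phosphate pH 7.0; 15 min cpd preinc, RT; start with nitrocefin (800 uM stock); A480 kinetic read, 20 s intervals, 4 min. No-enzyme wells = negative control.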
# Active calls of the source: *; ? = inconclusive; · = no result shown; ! = repeats disagree; [ ] = dose if it differs, or a comment. This is a sample that favours compounds with a hit; in the whole collection about 2.6% have one here. Unless noted, calls follow the shape of the full dose curve. Potency is read from the fitted curve at half-maximal effect.
SMILES,SmPrx2 inh,AmpC det inh,Anthrax LT inh,AmpC inh no det
COc1ccc(Oc2ncc3nc(-c4cn(C)c5ccccc45)c(=O)n(C4CC4)c3n2)cc1,>57,-2%,?,1%
BrCC(Br)C1CCC(Br)C(Br)C1 (centres undefined),·,9%,16µM*,-22%
O=S(=O)(NCCO)c1cc[c]([Sb](=[O])([OH])[OH])cc1,>57,1%[5.75 µM],-4%[8 µM],-11%[5.75 µM]
COc1cccc(CNC(=O)Nc2cccs2)c1,>57,-1%,?,13µM*
COc1ccc(C2CC(=O)N3CN(c4ccc(C)c(Cl)c4)CSC3=C2C#N)cc1OC (centres undefined),>57,5%,6.3µM*,6%
COCCNc1ncnc2ccc(-c3ccoc3)cc12,>57,8%,?,31%
CCN(CC)CCNC(=O)c1cn(C)c2ccc(S(=O)(=O)N(C)C3CCCCC3)cc2c1=O,>57,12%,4µM*,4µM*[single pt active]
O=C(Nc1cccc(F)c1)N1CC2(CCN(C(=O)c3cccc(F)c3)CC2)C1,>57,-1%,-2%,32%
CCCCC(c1nnnn1Cc1ccco1)N1CCN(c2nc3ccccc3s2)CC1 (centres undefined),>57,-2%,10µM*,37%
Fc1ccc(Nc2ncncc2-c2ccoc2)cc1,>57,9%,?,13%
Cc1cc(C(=O)CN2CC(C)OC(C)C2)c(C)n1-c1ccccc1 (centres undefined),>57,13%,7%,4µM*[single pt active]
Nc1ncnc2c1ncn2C[C@@H](O)C(=O)O,>57,-4%[5.75 µM],0%[8 µM],0%[5.75 µM]
Nc1nc2n(n1)C(c1ccccc1)CC(c1ccc(F)cc1)N2 (centres undefined),>57,14%,-1%,4µM*[single pt active]
Cc1ccc(NC(=O)CSc2nnc(Cn3c(=O)sc4ccccc43)n2C)cc1,>57,14%,-9%,23%
Cc1cccc(-c2nc(CS(=O)CC(=O)NCC3CCCO3)c(C)o2)c1 (centres undefined),>57,11%,-5%,4µM*[single pt active]
COc1ccc2[nH]cc(CCNc3ccnc(-c4ccc(N(C)C)cc4)n3)c2c1,>57,-4%,7.9µM*,-6%
CCn1cc(C(=O)O)c(=O)c2cc(S(=O)(=O)N(C)C)ccc21,>57,9%,-9%,0%
COc1ccccc1S(=O)(=O)Cc1ccc(C(=O)N2CCCC2)o1,>57,11%,6%,22%
CC(=O)c1ccc(OCC(O)CN2CCOCC2)cc1 (centres undefined),>57,8%,-14%,4µM*[single pt active]
CCN1CCCC1CNC(=O)c1cc2c(-c3ccc(Cl)cc3)nn(C)c2s1 (centres undefined),>57,14%,4µM*,4µM*[single pt active]
CCOc1ccc(N(CC(=O)N2CCc3ccccc32)S(=O)(=O)c2c(C)noc2C)cc1,>57,17%,?,3.2µM*[single pt active]
O=C(COC(=O)C1CCN(S(=O)(=O)c2cccs2)CC1)c1cc2ccccc2o1,>57,-2%,-8%,10µM*
COc1ccc2cc(C(=O)CCC(=O)O)ccc2c1,>57,-6%[5.75 µM],-4%[8 µM],0%[5.75 µM]
Cn1c(Cn2c(=O)sc3ccccc32)nnc1SCC(=O)N1CCCc2ccccc21,>57,13%,-9%,4µM*[single pt active]
O=C(Nc1cccc(-c2nnc(-c3ccccc3)o2)c1)c1ccc(Br)o1,?,0%,10µM*,52%
SMILES,SmPrx2 inh,AmpC det inh,Anthrax LT inh,AmpC inh no det
CC(=O)NCCNc1ccnc(-c2ccccc2C(F)(F)F)n1,>57,7%,?,14%
CCOc1c(C(N)=O)c(-c2ccccc2)c2c(=O)[nH]c3ccccc3n12,>57,1%,?,13µM*
Cn1c(Cn2c(=O)sc3ccccc32)nnc1SCC(=O)N1CCCC1,>57,27%,29%,4µM*[single pt active]
COc1ccc2c(c[n+](C)c3c4cc5c(cc4ccc23)OCO5)c1OC,>57,-3%,25µM*,20%
COc1ccc(O[C@H]2C=C[C@@H](c3ccccc3)O[C@H]2CO/N=C\C[C@@H]2C=C[C@H](OC(C)=O)[C@H](COC(C)=O)O2)cc1,·,·,-7%[0.32 µM],·
O=C(c1csnn1)N1CCC2(CCN(Cc3ccccc3)CC2)CC1,>57,2%,?,1%
CO[C@@H]1COC(=O)[C@H]2CCCN2C(=O)[C@@H](C)COC(=O)CCC[C@H]1C,·,·,-6%[8 µM],·
O=c1cc(N2CCc3ccccc3C2)[nH]c(=O)n1-c1ccc(Br)cc1,>57,-4%,8%,16µM*[single pt active]
CC(=O)[C@H]1CC[C@H]2[C@@H]3C=CC4=CC(=O)CC[C@@]4(C)[C@H]3CC[C@]12C,>57,-2%[12.8 µM],-8%[3.58 µM],34%[12.8 µM]
O=c1c(-c2ccccc2)coc2c(CN3CCCC3)c(O)ccc12,>57,-4%,14%,-8%

# Source: PubChem BioAssay
